Laboratory results reported in PubChem BioAssay (NCI).
Compounds without any hit were thinned out: in the full panel of roughly 83,000, 20% have a hit.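 For each line, cells grew in 96-well plates with the test compound present at a single concentration for 48 hours.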 Activity calls are given as the source filed them. The calls were made as follows: active = growth percent below 10; inactive = the rest.

Columns and labels:
Experiment in all cases: NCI-60 one-dose screen, 48 h (100 = growth as untreated, 0 = no growth, -100 = all killed)
Conditions in all cases: 10 µM unless noted
HT29 colon = test system: HT29 colon
SNB-75 CNS = test system: SNB-75 CNS
SNB-19 CNS = test system: SNB-19 CNS
U251 CNS = test system: U251 CNS
PC-3 prostate = test system: PC-3 prostate
UACC-62 melanoma = test system: UACC-62 melanoma
LOX IMVI melanoma = test system: LOX IMVI melanoma
SK-MEL-28 melanoma = test system: SK-MEL-28 melanoma
SK-MEL-2 melanoma = test system: SK-MEL-2 melanoma
EKVX NSCLC = test system: EKVX NSCLC
SN12C renal = test system: SN12C renal
UO-31 renal = test system: UO-31 renal
TK-10 renal = test system: TK-10 renal
ACHN renal = test system: ACHN renal
CAKI-1 renal = test system: CAKI-1 renal
A498 renal = test system: A498 renal
CCRF-CEM leukemia = test system: CCRF-CEM leukemia
MOLT-4 leukemia = test system: MOLT-4 leukemia
SK-MEL-5 melanoma = test system: SK-MEL-5 melanoma
SR leukemia = test system: SR leukemia

Measured: growth

O=C(OC[C@H]1O[C@H](OC(=O)c2cc(O)c(O)c(OC(=O)c3cc(O)c(O)c(O)c3)c2)[C@H](OC(=O)c2cc(O)c(O)c(OC(=O)c3cc(O)c(O)c(O)c3)c2)[C@@H](OC(=O)c2cc(O)c(O)c(OC(=O)c3cc(O)c(O)c(O)c3)c2)[C@@H]1OC(=O)c1cc(O)c(O)c(OC(=O)c2cc(O)c(O)c(O)c2)c1)c1cc(O)c(O)c(OC(=O)c2cc(O)c(O)c(O)c2)c1
inactive: HT29 colon 33.5% | SNB-75 CNS 53.6% | SNB-19 CNS 36.6% | U251 CNS 22.3% | PC-3 prostate 38% | UACC-62 melanoma 10.6% | SK-MEL-28 melanoma 78.6% | SK-MEL-2 melanoma 80.4% | EKVX NSCLC 37.4% | SN12C renal 31.6% | UO-31 renal 22.1% | TK-10 renal 43.4% | ACHN renal 24.6% | CAKI-1 renal 19.6% | A498 renal 35.6% | CCRF-CEM leukemia 24% | MOLT-4 leukemia 26.3%
active: LOX IMVI melanoma 7.17%

CCCCN(CCCC)CCCOC(=O)c1ccc(N)cc1
inactive: HT29 colon 31.4% | SNB-75 CNS 39.1% | SNB-19 CNS 88.7% | U251 CNS 58.5% | PC-3 prostate 97.1% | UACC-62 melanoma 92.3% | LOX IMVI melanoma 64.2% | SK-MEL-28 melanoma 57.5% | SK-MEL-2 melanoma 85.1% | EKVX NSCLC 94.3% | SN12C renal 82% | UO-31 renal 81.2% | TK-10 renal 103% | ACHN renal 91.9% | CAKI-1 renal 90.5% | A498 renal 104% | CCRF-CEM leukemia 96.8% | MOLT-4 leukemia 93.2%

COC(=O)[C@]12CC[C@@H](C)[C@H](C)[C@@H]1C1=CC[C@@H]3[C@@]4(C)C=C(O)C(=O)[C@@]5(C)COC(=C54)C[C@@]3(C)[C@]1(C)CC2
active: HT29 colon -70.6% | SNB-19 CNS -26.5% | U251 CNS -74.9% | PC-3 prostate -71.2% | SK-MEL-5 melanoma -98.1% | LOX IMVI melanoma -98.8% | SK-MEL-28 melanoma -56.9% | SK-MEL-2 melanoma -62.8% | EKVX NSCLC -56.7% | SN12C renal -29.9% | TK-10 renal -62.3% | ACHN renal -71.7% | CAKI-1 renal -45.7% | A498 renal -78% | CCRF-CEM leukemia -60.8% | MOLT-4 leukemia -72.1% | SR leukemia -68.2%
inactive: SNB-75 CNS 12.7%

O=C(Nc1nc(-c2ccc(Cl)cc2)cs1)c1cc(O)c(O)c(O)c1
active: LOX IMVI melanoma 1.72% | UO-31 renal 6.01% | CAKI-1 renal 8.69% | CCRF-CEM leukemia 8.08% | MOLT-4 leukemia 4.68% | SR leukemia 0.551%
inactive: HT29 colon 71.9% | SNB-75 CNS 36.7% | SNB-19 CNS 25.9% | U251 CNS 23.5% | PC-3 prostate 46.9% | SK-MEL-5 melanoma 24.6% | SK-MEL-28 melanoma 42.9% | SK-MEL-2 melanoma 31.9% | SN12C renal 22.6% | ACHN renal 15.9% | A498 renal 77.1%

CCOC(=O)/C(=C/c1ccccc1)C(=O)c1ccccc1
active: LOX IMVI melanoma -26.9% | CCRF-CEM leukemia 3.43% | SR leukemia 6.68%
inactive: HT29 colon 84.1% | SNB-75 CNS 49.6% | SNB-19 CNS 85.4% | U251 CNS 68.1% | PC-3 prostate 80.6% | SK-MEL-5 melanoma 66.5% | SK-MEL-28 melanoma 94.3% | SN12C renal 72.6% | ACHN renal 70.5% | CAKI-1 renal 78.1% | A498 renal 87.5% | MOLT-4 leukemia 33.1%

COc1ccc(-c2csc(NC(=O)c3cc(O)c(O)c(O)c3)n2)cc1
inactive: HT29 colon 92.3% | SNB-75 CNS 58.8% | SNB-19 CNS 59.9% | U251 CNS 45.6% | PC-3 prostate 68.4% | SK-MEL-5 melanoma 51% | LOX IMVI melanoma 50.6% | SK-MEL-28 melanoma 89.1% | SK-MEL-2 melanoma 71.4% | SN12C renal 64.8% | UO-31 renal 30.3% | ACHN renal 36% | CAKI-1 renal 38.6% | A498 renal 112% | CCRF-CEM leukemia 18.5% | SR leukemia 14.5%

COc1cc2c(-c3nc4cc(Cl)c(F)cc4s3)cc(=O)oc2c(C)c1OC
active: HT29 colon -80% | SNB-75 CNS -90.3% | U251 CNS -92.3% | SK-MEL-5 melanoma -84.2% | LOX IMVI melanoma -73.5% | SK-MEL-28 melanoma -28.6% | SK-MEL-2 melanoma -82.2% | SN12C renal -73.8% | UO-31 renal -94.4% | ACHN renal -83.8% | CAKI-1 renal -78.5% | A498 renal 8.7% | CCRF-CEM leukemia -72.5% | MOLT-4 leukemia -43% | SR leukemia -53.9%
inactive: SNB-19 CNS 34.7% | PC-3 prostate 19.2%

CO[C@H]1/C=C/O[C@@]2(C)Oc3c(C)c(O)c4c(O)c(c(/C=N/N5CCN(C)CC5)c(O)c4c3C2=O)NC(=O)/C(C)=C\C=C\C(C)[C@H](O)[C@@H](C)[C@@H](O)[C@@H](C)[C@@H](OC(C)=O)[C@@H]1C (stereo partly specified)
inactive: HT29 colon 107% | SNB-75 CNS 88.7% | SNB-19 CNS 101% | U251 CNS 96.9% | PC-3 prostate 94% | SK-MEL-5 melanoma 90.6% | LOX IMVI melanoma 93.8% | SK-MEL-28 melanoma 101% | SK-MEL-2 melanoma 113% | EKVX NSCLC 91.7% | SN12C renal 105% | TK-10 renal 98.6% | ACHN renal 82.1% | CAKI-1 renal 90.4% | A498 renal 103% | CCRF-CEM leukemia 101% | MOLT-4 leukemia 102% | SR leukemia 105%

Fc1ccc(-c2nc(Nc3ccc(-c4nc5ccccc5[nH]4)cc3)nc(N3CCOCC3)n2)cc1
active: HT29 colon -78.6% | SNB-75 CNS -92.6% | SNB-19 CNS -81.2% | U251 CNS -93% | PC-3 prostate -93.5% | SK-MEL-5 melanoma -97.6% | LOX IMVI melanoma -93% | SK-MEL-28 melanoma -84.7% | SK-MEL-2 melanoma -71.3% | EKVX NSCLC -91.3% | SN12C renal -79.5% | UO-31 renal -87.6% | TK-10 renal -94.4% | ACHN renal -90.6% | CAKI-1 renal -93.6% | A498 renal -81.5% | CCRF-CEM leukemia -91.5% | MOLT-4 leukemia -91.6% | SR leukemia -83.3%

CC[C@]1(O)CC2CN(CCc3c([nH]c4ccccc34)[C@@](C(=O)OC)(c3cc4c(cc3OC)N(C)[C@H]3[C@@](O)(C(=O)OC)[C@H](OC(C)=O)[C@]5(CC)C=CCN6CC[C@]43[C@@H]65)C2)C1 (stereo partly specified)
active: HT29 colon 3.18% | SNB-75 CNS 5.29% | SK-MEL-5 melanoma -61.3% | A498 renal -15.6%
inactive: SNB-19 CNS 43.8% | U251 CNS 17.3% | PC-3 prostate 28.1% | LOX IMVI melanoma 18.9% | SK-MEL-28 melanoma 68.1% | SK-MEL-2 melanoma 34.3% | EKVX NSCLC 49.6% | SN12C renal 39.6% | UO-31 renal 18.9% | TK-10 renal 62.6% | ACHN renal 21.9% | CAKI-1 renal 26.8% | CCRF-CEM leukemia 10.7% | MOLT-4 leukemia 16.4% | SR leukemia 10.2%

CSc1ccc2c(c1)N(CCC1CCCCN1C)c1ccccc1S2 (stereo unspecified)
inactive: HT29 colon 21.6% | SNB-75 CNS 34.5% | SNB-19 CNS 75.3% | U251 CNS 34.3% | PC-3 prostate 34.1% | SK-MEL-5 melanoma 23.7% | LOX IMVI melanoma 23.5% | SK-MEL-28 melanoma 81.7% | SK-MEL-2 melanoma 88.6% | EKVX NSCLC 67.5% | SN12C renal 48% | UO-31 renal 28.2% | TK-10 renal 66.4% | ACHN renal 25.8% | CAKI-1 renal 32.9% | A498 renal 84% | CCRF-CEM leukemia 35.3% | MOLT-4 leukemia 40.5% | SR leukemia 14.2%

COc1ccc(/C=C(\C#N)c2ccccc2)cc1
inactive: HT29 colon 85.5% | SNB-75 CNS 64.6% | SNB-19 CNS 80.8% | U251 CNS 81.4% | PC-3 prostate 83.3% | SK-MEL-5 melanoma 81% | LOX IMVI melanoma 89.7% | SK-MEL-28 melanoma 90.6% | SN12C renal 86.6% | UO-31 renal 85.6% | ACHN renal 97.3% | CAKI-1 renal 78.2% | A498 renal 79.4% | CCRF-CEM leukemia 93.1% | MOLT-4 leukemia 96.1% | SR leukemia 55.7%

N#Cc1c2ccccc2c2n1-c1ccccc1OC(c1ccccc1)C2=O (stereo unspecified)
active: LOX IMVI melanoma 9.92% | CCRF-CEM leukemia 6.32% | SR leukemia -7.43%
inactive: HT29 colon 23.1% | SNB-75 CNS 24.2% | SNB-19 CNS 23.5% | U251 CNS 17.9% | PC-3 prostate 32.1% | SK-MEL-5 melanoma 10.6% | SK-MEL-28 melanoma 93.8% | SN12C renal 15.4% | UO-31 renal 11.2% | ACHN renal 29% | CAKI-1 renal 30.6% | A498 renal 30.6% | MOLT-4 leukemia 56.4%

O=C(Nc1nc(-c2ccccc2)cs1)c1cc(O)c(O)c(O)c1
inactive: HT29 colon 80.8% | SNB-75 CNS 33.1% | SNB-19 CNS 41.5% | U251 CNS 32.1% | PC-3 prostate 58.8% | SK-MEL-5 melanoma 44.1% | LOX IMVI melanoma 40.2% | SK-MEL-28 melanoma 76.8% | SK-MEL-2 melanoma 56.8% | SN12C renal 50.5% | UO-31 renal 24.6% | ACHN renal 40.3% | CAKI-1 renal 26.4% | A498 renal 85.9% | MOLT-4 leukemia 17.1%
active: CCRF-CEM leukemia 9.11% | SR leukemia 8.07%

Cc1cc(C(C)(C)C)cc(C)c1CC1=NCCN1
inactive: HT29 colon 105% | SNB-75 CNS 97% | SNB-19 CNS 106% | U251 CNS 106% | PC-3 prostate 91% | SK-MEL-5 melanoma 96.7% | LOX IMVI melanoma 95% | SK-MEL-28 melanoma 116% | SK-MEL-2 melanoma 113% | EKVX NSCLC 89% | SN12C renal 111% | UO-31 renal 93% | TK-10 renal 113% | ACHN renal 92.8% | CAKI-1 renal 85.4% | A498 renal 117% | CCRF-CEM leukemia 103% | MOLT-4 leukemia 93.5% | SR leukemia 94.3%

N#Cc1cnc2cc(OC[C@H](O)CO)c(NC(=O)CC3CSSC3)cc2c1Nc1ccc(OCc2cccc(F)c2)c(Cl)c1
inactive: UO-31 renal 47.6% | ACHN renal 20.8% | CAKI-1 renal 70.1%
active: HT29 colon -77.8% | SNB-75 CNS -92.3% | SNB-19 CNS -64.6% | U251 CNS -69.2% | PC-3 prostate -100% | SK-MEL-5 melanoma -95.9% | LOX IMVI melanoma -86.3% | SK-MEL-28 melanoma -84.6% | SK-MEL-2 melanoma -70.6% | EKVX NSCLC -69.9% | SN12C renal -65.7% | TK-10 renal -70.5% | A498 renal -71.5% | CCRF-CEM leukemia -81.8% | MOLT-4 leukemia -90.1% | SR leukemia -72.6%
